Laboratory results published in PubChem BioAssay (NCI).
This is part of a sample that, as a whole, favours compounds with a hit. Of some 79,000 tested, about 15% had one in any assay. Calls of active or inactive are those of the source. Cut-off read from the data, not from the text of the source: active = growth inhibition above about 70%; inactive = the rest.

Experiment: NCI Yeast Anticancer Drug Screen. Data for the rad52 strain (AID 147);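 note: 0% = growth of vehicle-treated control cultures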
Details: S. cerevisiae rad52 mutant growth inhibition, stronger effect = higher value
Method: Growth inhibition of yeast strains with defined genetic alterations is measured as a screen for potential anti-cancer activity. Selected strains with alterations in DNA damage repair or cell cycle control were exposed to compounds and growth inhibition was measured relative to vehicle treated controls. The strain used in this assay is rad52

Measured: growth inhibition

CCCC/C([O-])=C1/C(=O)N(c2ccccc2)N=C1C.CCCC/C([O-])=C1/C(=O)N(c2ccccc2)N=C1C.[Cu+2]
inactive: at 1.2 µM 1% | at 3.7 µM 2% | at 11.0 µM 2% | at 33.0 µM 1% | at 100.0 µM -2%

CCCCCCCCCCCC1=NCCO1
active: at 100.0 µM 98%
inactive: at 1.2 µM 3% | at 3.7 µM 3% | at 11.0 µM -1% | at 33.0 µM 18%

CCOc1ccc(NC(=O)C2=C(C)NC(C)=C(C(=O)Nc3ccc(OCC)cc3)C2c2cccc([N+](=O)[O-])c2)cc1
active: at 100.0 µM 82%
inactive: at 1.2 µM -2% | at 3.7 µM 0% | at 11.0 µM 5% | at 33.0 µM 49%

CCC1(OC(=O)CN2CCN(CCO)CC2)C(=O)OCc2c1cc1n(c2=O)Cc2cc3ccccc3nc2-1 (stereo not given)
active: at 11.0 µM 70% | at 33.0 µM 89% | at 100.0 µM 93%
inactive: at 1.2 µM 35% | at 3.7 µM 49%

Nc1cc(N)c(N=Nc2cccc3c(S(=O)(=O)O)cccc23)cc1N=Nc1cc([N+](=O)[O-])ccc1O
inactive: at 1.2 µM 32% | at 3.7 µM 26% | at 11.0 µM 17% | at 33.0 µM -23% | at 100.0 µM 56%

CN(C)CCNc1ccc2ncnc3c2c1C(=O)c1ccccc1-3
active: at 1.2 µM 95% | at 3.7 µM 94% | at 11.0 µM 96% | at 33.0 µM 97% | at 100.0 µM 96%

CCC(C)(C)c1ccc(Oc2cccc(C(=O)O)c2)cc1
inactive: at 1.2 µM -2% | at 3.7 µM -1% | at 11.0 µM 17% | at 33.0 µM 59% | at 100.0 µM 68%

Clc1ccc2c(c1)N(CCCN1CCCC13CCCCC3)c1ccccc1S2
inactive: at 1.2 µM 1% | at 3.7 µM 3% | at 11.0 µM 2% | at 33.0 µM 1% | at 100.0 µM -7%
